# Screening data from PubChem.
# NFkB binder – binders of NF-kB p50 subunit, primary screen, biochemical, small molecule microarray, anti-His fluorescence. anti-His fluorescence binding. AID 624139, 2012. Nuclear factor NF-kappa-B p105 subunit (Homo sapiens), P19838. 1.3% of 17,000 active. calls only;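 active = spot fluorescence over background significantly raised, with a chance value under 7% in all four replicate spots of the compound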;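 note: probe protein is his-tagged human p50 processed subunit at 1 µg/ml; raw spot fluorescence signals with no normalization applied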
# Myc binder – binders of human c-Myc, primary screen, biochemical, small molecule microarray, anti-His fluorescence; calls only; AID 624141, 2012; 1.5% of 17,000 active; Myc proto-oncogene protein (Homo sapiens), P01106; His-c-Myc binding;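 active = spot fluorescence over background with P-value below 7% in all four replicate spots, showing protein binding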;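 note: score is binary with 100 for all four spots passing and 0 otherwise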
# STAT3 binder – STAT3 binders, primary screen, biochemical, small molecule microarray, single point, set 2; Signal transducer and activator of transcription 3 (Homo sapiens), P40763; His-STAT3 binding, anti-His fluorescence; calls only; 0.2% of 17,000 active; AID 624138, 2012;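 active = compounds whose four printed spots each show fluorescence over background unusually high for their array block, chance value under 7%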
# p53 mut binder – binders of human mutant p53, primary screen, biochemical, small molecule microarray, anti-GST fluorescence. 0.4% of 17,000 active. AID 624136, 2012. small molecule microarray binding. mutant tumor protein p53 (GST-tagged), Homo sapiens. calls only;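 active = compounds whose four printed spots each glow above background more than chance allows, each with a p-value under 7%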
# * hit, by the source's call; i = inactive; + = active, no number. This is a sample that favours compounds with a hit; in the whole collection about 2.5% have one here.
SMILES,NFkB binder,Myc binder,STAT3 binder,p53 mut binder
CC(C)NC(=O)Nc1ccc2c(c1)C(=O)N([C@@H](C)CO)C[C@H](C)[C@@H](CN(C)C(=O)Nc1ccccc1)OCCCC[C@@H](C)O2,+,+,i,i
NC(=O)NCC#Cc1ccc2c(c1)[C@]1(C(=O)N2)[C@H](C(=O)N2CCCCCCC2)[C@H]2C(=O)O[C@H](c3ccccc3)[C@H](c3ccccc3)N2[C@@H]1c1ccccc1OCCO,i,+,i,+
Cc1nc2ccc(NC(=S)NCCCO)cc2nc1C,i,+,i,i
Cc1nn(CCCC(=O)O)c(C)c1[N+](=O)[O-],i,+,i,i
COc1ccc(C(=O)CSc2nc3ccccc3c(=O)[nH]2)cc1OC,i,i,i,i
C[C@@H]1CN([C@@H](C)CO)C(=O)c2cccc(NC(=O)Nc3cccc4ccccc34)c2O[C@H]1CN(C)C(=O)Nc1ccc(C(F)(F)F)cc1,+,i,i,i
CCCN(C)C[C@H]1OCCCC[C@@H](C)Oc2ccc(NS(=O)(=O)c3ccc(Cl)cc3)cc2C(=O)N([C@@H](C)CO)C[C@H]1C,i,i,i,i
S=C(NCC1CCCO1)Nc1cnn(Cc2ccc(Cl)cc2)c1 (stereo unspecified),i,+,i,i
Cc1noc(C)c1NC(=O)Nc1ccc2c(c1)C(=O)N([C@@H](C)CO)C[C@H](C)[C@@H](CN(C)C(=O)C1CCCCC1)OCCCC[C@H](C)O2,i,+,i,i
C[C@@H]1CN([C@H](C)CO)C(=O)Cc2cc(NC(=O)CCN3CCOCC3)ccc2O[C@H]1CN(C)Cc1ccc(-c2ccccc2)cc1,i,i,i,i
CC(C)NC(=O)N(C)C[C@@H]1OCCCC[C@@H](C)Oc2ccc(NC(=O)Nc3ccc(C(F)(F)F)cc3)cc2C(=O)N([C@@H](C)CO)C[C@H]1C,i,i,i,i
CCn1cc(C(C)NC(=S)Nc2cccc([N+](=O)[O-])c2)c(C)n1 (stereo unspecified),i,+,i,i
